About 7,500 (2.1%) of roughly 360,000 compounds were called active. About 8% were inconclusive and are not listed. The sample as a whole holds a higher share of actives than the screen did. Some structures have more than one record in an assay (separate samples or runs), and their calls can disagree. Unmarked numbers belong to inactive results. The call rests on the fitted dose curve; in most records, active means well fitted cell-killing curve with a large enough effect; inconclusive means small, poorly fitted or top-dose-only effect, or effect the other way, or another doubt; inactive means no such curve, though single readings can be large or run the other way.
test: qHTS for induction of synthetic lethality in tumor cells producing 2HG: qHTS for the HT-1080-IDH1KD cell line; conditions: HT-1080 IDH1 knockdown viability, ATP luminescence, 48 h; series mostly up to 46.1 µM; activity, negative = toxicity: at the top concentration;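 on activity, negative = toxicity: 0% = DMSO wells and -100% = cell-free medium wells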
Summary of the method: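 Viability of IDH1-knockdown HT-1080 fibrosarcoma cells was assessed by CellTiter-Glo after 48 h at 37 °C with titrated compound; concentration-effect curves were classified by fit quality and response size.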
Potency means the concentration at half of the fitted maximal effect.

| Structure (SMILES) | activity, negative = toxicity | Potency |
| --- | --- | --- |
| O=C(/C=C/c1ccc(Cl)c([N+](=O)[O-])c1)c1ccc(O)cc1 | – | 11.6 µM (active) |
| CC(C)(C)NC(=O)NC(=O)COC(=O)Cc1ccc(Cl)cc1Cl | -14.2% | – |
| CC(=O)c1ccc(Oc2cc(C)nc(-n3nc(C)cc3C)n2)cc1 | – | 4.61 µM (active) |
| COc1ccc(/C=N/Nc2cc(N3CCOCC3)nc(C)n2)c(OC)c1 | -0.735% | – |
| CCCC(=O)Nc1ccc2c(c1)nc1n2CCSC1 | 25.5% | – |
| CCOC(=O)/C(=N\Nc1ccccc1Cl)N(C)C1CCS(=O)(=O)C1 (stereo not drawn) | -25.2% | – |
| C=C1C(=O)OC2C1CCC(C)=CCCC1(C)OC21 (stereo not drawn) | – | 11.6 µM (active) |
| CCC(C)N(C(=O)CSc1nnnn1-c1ccccc1OC)C1CCS(=O)(=O)C1 (stereo not drawn) | 2.01% | – |
| CC(C)OC(=O)CC(=O)CC(O)c1cccc([N+](=O)[O-])c1 (stereo not drawn) | -12.4% | – |
| CCOC(=O)c1cnn2c(SC)ncnc12 | 0.362% | – |
| COc1ccc(CCNCc2c(-c3ccccc3)n(C)c3ccccc23)cc1 | – | 14.6 µM (active) |
| c1ccc(CNCc2ccc(CNCc3ccccc3)cc2)cc1 | -9.72% | – |
| CC(Nc1nc(C(F)(F)F)nc2ccccc12)c1cccs1 (stereo not drawn) | – | 16.4 µM (active) |
| COc1ccc(CN2C(=O)C(CC(=O)NCCCCc3ccccc3)CC(C(=O)N3CCOCC3)=C2C)cc1 (stereo not drawn) | 8.09% | – |
| O=[N+]([O-])c1c(NCCO)cc(Sc2nc3ccccc3s2)c2nonc12 | – | 3.16 µM (active) |
| CSc1ccc(CN2CCC2(C)C(=O)Nc2ccc(C)c(O)c2)cc1 (stereo not drawn) | 1.83% | – |
| C[C@@H]1CN([C@H](C)CO)C(=O)CCCn2cc(nn2)CO[C@H]1CN(C)S(=O)(=O)c1ccc(Oc2ccccc2)nc1 | -8.17% | – |
| Cc1ccn2c(-c3csc(Nc4ccc(C(=O)O)cc4)n3)c(C)nc2c1 | -27.7% | – |
| CN1CN(C)c2ccc([N+](=O)[O-])c3cccc1c23 | -10.4% | – |
| CNC[C@H]1OCc2cnnn2CCCC(=O)N([C@H](C)CO)C[C@@H]1C | 16.1% | – |
| Cc1c(C(=O)Nc2ccccn2)oc2ccc(Br)cc12 | 0.189% | – |
| CCc1ccc([C@@H]2CC(=O)[C@@H]3CN(S(=O)(=O)c4ccc(C)cc4)[C@H](c4ccc(Cl)cc4)C[C@@H]3N2S(=O)(=O)c2ccc(C)cc2)cc1 | 23.1% | – |
| COc1ccc(CNC(=O)/C(C#N)=C/c2cccc(OC)c2OC)cc1 | – | 25.9 µM (active) |
| COc1ccc(C2=NN(c3ccccc3)C(c3cccs3)C2)cc1 (stereo not drawn) | -0.443% | – |
| Cc1cccc(OCC(=O)NCCNC(=O)c2cccnc2)c1 | -4.95% | – |

| Structure (SMILES) | activity, negative = toxicity | Potency |
| --- | --- | --- |
| COCCn1cnc2c1c(=O)n(Cc1ccc(Br)cc1)c(=O)n2Cc1ccccc1 | -1.2% | – |
| CC1(C(=O)NS(=O)(=O)c2ccc3ccccc3c2)CCN1C(=O)C1(c2ccc(Cl)cc2)CCC1 (stereo not drawn) | 23.1% | – |
| CCOC(=O)[C@]12CCCC=C1N(Cc1cccc3ccccc13)C(=O)[C@H](CC(=O)NCC13CC4CC(CC(C4)C1)C3)C2 | – | 23.1 µM (active) |
| O=C(O)CC1=C(Nc2ccccc2)C(=O)N(c2ccccc2)C1c1ccc(Cl)cc1 (stereo not drawn) | 0.642% | – |
| Cn1c(Nc2ccc(F)cc2)nc2cc(-c3ccsc3)sc2c1=O | -11.4% | – |
| O=C(Nc1ccc2c(c1)OCCO2)c1ccoc1 | 3.83% | – |
| Cc1noc(C)c1-c1ccc(C(=O)NCc2ccncc2)c2occc12 | -15.1% | – |
| COc1cc(C=O)ccc1Oc1nnnn1-c1ccccc1 | 0.603% | – |
| O=c1c2sccc2nc(SCc2cc(=O)n3ccccc3n2)n1-c1ccc(Br)cc1 | -11.7% | – |
| COC(=O)c1ccc2nc(-c3cccc(Br)c3)c(Cc3ccccc3C(F)(F)F)n2c1 | 7.64% | – |
| CC(C)CCC(=O)Nc1cc(S(=O)(=O)N2CCOCC2)ccc1N1CCCC1 | 0.313% | – |
| CC1=C(C(=O)N2CCOCC2)CC(CC(=O)NCC2CCCCC2)C(=O)N1Cc1ccc(F)cc1 (stereo not drawn) | -8.15% | – |
| COc1ccc(C(=O)NCC[N+](C)(C)C)cc1 | 4.15% | – |
| Cc1cccc(NC(=O)C(C)SCc2ccccc2)c1 (stereo not drawn) | -0.037% | – |
| Cc1ccc(C(=O)N/C(=C/c2ccc(-c3cccc([N+](=O)[O-])c3)o2)C(=O)NCCCN(C)C)cc1 | – | 14.6 µM (active) |
| O=C(/C=C/[C@H]1O[C@@H](n2ccc(=O)[nH]c2=O)[C@H](O)[C@@H]1O)NCc1ccccn1 | 18.2% | – |
| COc1ccc(C(=O)Nc2ccccc2C(=O)N/N=C/c2ccc(O)c(OC)c2)cc1 | – | 6.51 µM (active) |
| Cc1nc2ccccn2c(=O)c1NC(=O)c1ccc(Br)o1 | 8.09% | – |
| Cc1ccccc1C(=O)N1CCN(c2ccc(NC(=O)c3cccs3)cc2)CC1 | -0.779% | – |
| CC1(C(=O)NCc2ccccc2)CSCC(=O)N1CCCn1ccnc1 (stereo not drawn) | 2.24% | – |
| C=CCOc1cccc(C2C(C(=O)c3ccc(C)o3)=C(O)C(=O)N2CCN2CCOCC2)c1 (stereo not drawn) | -1.37% | – |
| COc1ccc(CCNC(=S)N2CCN(S(=O)(=O)c3ccc(Cl)cc3)CC2)cc1 | -13.5% | – |
| CCOC(=O)/C(=C\c1ccc([N+](=O)[O-])cc1)C(=O)c1cc(C(C)=O)c(Nc2ccccc2)s1 | 17.6% | – |
| O=[N+]([O-])c1ccc(C(S(=O)(=O)Cc2ccccc2)S(=O)(=O)Cc2ccccc2)cc1 | 15.6% | – |
| Oc1ccc(N=Nc2nccs2)c(O)c1 | – | 4.11 µM (active) |

| Structure (SMILES) | activity, negative = toxicity | Potency |
| --- | --- | --- |
| CC1(C(=O)O)CCN1C(=O)/C=C/c1ccccc1 (stereo not drawn) | -1.28% | – |
| Cc1cc(Br)cn2c(Cc3ccccc3C(F)(F)F)c(C3CCCCC3)nc12 | -2.39% | – |
| COc1cccc(/C=C2\C=C(c3ccc(C)cc3)OC2=O)c1OC(C)=O | -10.6% | – |
| Cc1ccc(CS(=O)(=O)c2ncc(Cl)c(C(=O)Nc3nnc(C)s3)n2)cc1 | – | 20.6 µM (active) |
| C[C@@H]1CN([C@H](C)CO)S(=O)(=O)c2ccc(C#CC3CCCCC3)cc2O[C@H]1CN(C)C(=O)Cc1ccncc1 | -20.4% | – |
| O=c1c2c3c(sc2n(CCN2CCCC2)c(=O)n1Cc1ccccc1)CCCCC3 | -0.168% | – |
| CC(C)(C)Cc1c(C2CCCCC2)nc2ccc(Br)cn12 | -20.5% | – |
| COc1ccc2c(c1)C(C)=CC(C)(C)N2C(=O)CNCc1ccc2c(c1)OCO2 | – | 8.91 µM (active) |
| O=C(CSc1ccccc1)Nc1nnc(/C=C/c2ccccc2)s1 | – | 18.4 µM (active) |
| O=C(C(=O)N1CCN(c2ccccc2)CC1)c1ccc2c(c1)OCO2 | 11% | – |
| O=C(Nc1cccc2ccccc12)NC1CC1 | -1.82% | – |
| Clc1ccc2nc(-c3ccccc3)nc(C(Cl)Cl)c2c1 | – | 7.31 µM (active) |
| CC1CN(C(=O)CCC(=O)NCc2cccnc2)c2ccccc2O1 (stereo not drawn) | -2.22% | – |
| CCCCN1C(=O)C(CC(=O)NCc2cccs2)CC(C(=O)N2CCOCC2)=C1C (stereo not drawn) | -0.279% | – |
| CCN(CC)CCn1c2ccc(Cl)cc2c2nc(C)sc21 | -0.98% | – |
| CC1(C(=O)NS(=O)(=O)c2cccs2)CCN1C(=O)Cc1ccc(-c2ccccc2)cc1 (stereo not drawn) | 0.115% | – |
| O=C(Nc1ccc(F)cc1)c1ccc(S(=O)(=O)NCc2cccnc2)cc1 | -20.1% | – |
| Cc1ccc(NC(=O)COC(=O)CN2CCSC2=O)cc1F | 2.76% | – |
| COc1cccc(OCC(=O)NCCS(=O)(=O)N2CCN(c3ccccc3)CC2)c1 | 10.8% | – |
| COc1ccc(C(C(=O)NCc2ccccc2)n2c(=O)c(-c3ccccc3)nc3ccccc32)cc1 (stereo not drawn) | -15.2% | – |
| CCC(c1nc2ccccc2[nH]1)n1c(=O)c(-c2cccs2)nc2ccccc21 (stereo not drawn) | -15.1% | – |
| Nc1nonc1-n1nnc(C(=O)N/N=C/c2ccccc2O)c1CN1CCCC1 | – | 14.6 µM (active) |
| COCCNC(=O)C1CCCN(Cc2ccccc2Cl)CC1 (stereo not drawn) | 1.46% | – |
| CC(=NNC(N)=O)C1CC2CCC1CC2 (stereo not drawn) | 1.1% | – |
| CCN(CC(=O)Nc1ccc(NC(C)=O)cc1)C(=O)C1CC(=O)N(c2ccc3c(c2)OCCO3)C1 (stereo not drawn) | 4.52% | – |

| Structure (SMILES) | activity, negative = toxicity | Potency |
| --- | --- | --- |
| CCOCCC(=O)Nc1ccc2c(c1)c(=O)n(C)n2-c1ccc2ccccc2c1 | – | 1.46 µM (active) |
| CSc1ncc(Cl)c(C(=O)Nc2cc(C)ccc2C)n1 | 14.2% | – |
| O=C(NNC(=O)c1ccc(Cl)cc1Cl)c1cccs1 | 1.43% | – |
| CN(C)C(=O)c1cccc(-c2cnc3c(NC=O)cc(-c4ccc(F)cc4)cn23)c1 | – | 23.1 µM (active) |
| Cc1ccc(Cc2c(-c3ccc(C)cc3)nc3c4ccccc4ccn23)cc1 | 3.09% | – |
| CCOC(=O)c1cc(-c2sc(NC(=O)c3ccccc3)nc2C)n(CCO)n1 | -19.1% | – |
| COC(=O)C[C@H]1C[C@@H]2c3cc(NC(=O)Nc4ccccc4)ccc3O[C@@H]2[C@@H](CO)O1 | 4.69% | – |
| CC1=C(C(=O)Nc2cccc(C(=O)NCC(C)c3ccccc3)c2)SCCO1 (stereo not drawn) | -0.161% | – |
| CCN1C(=O)[C@@H]2[C@@H]3CN(S(=O)(=O)c4ccccc4C)[C@@H](c4ccc(Cl)cc4)[C@@H]3C(=O)C[C@@H]2C1=O | 4.33% | – |
| COc1cc2nc(Cl)nc(NC3CC3)c2cc1OC | -9.28% | – |
| CC1(C(=O)Nc2cccnc2)Cc2c(-c3ccccc3)ccnc2O1 (stereo not drawn) | -0.19% | – |
| Cc1ccc(-c2ccc(CN3C(C(C)C)C(=O)N(Cc4cn(CCC5OCCCO5)nn4)CCS3(=O)=O)cc2)cc1 (stereo not drawn) | -7.51% | – |
| NC(=O)CSc1nnc(-c2cccc(S(=O)(=O)N3CCOCC3)c2)o1 | -2.93% | – |
| CCc1nc2c(OCCOc3ccc(F)cc3)cccn2c1N(C)C(=O)c1ccccc1F | -5.69% | – |
| O=c1[nH]c2ccccc2n1C1CCN(CCOc2ccccc2)CC1 | -17.5% | – |
| CCOc1ccc(OCc2ccc(C(=O)Nc3cccc(C)n3)o2)cc1 | 2.75% [at 9.24 µM] | – |
| COc1cccc(-c2cc(NC(C)=O)c3ncc(-c4cccc(C(C)=O)c4)n3c2)c1 | -20.1% | – |
| CCc1nc2ccc(C(=O)NC3CCN(Cc4ccccc4)CC3)cn2c1N(C)CCN1CCOCC1 | -19.7% | – |
| CC(=O)Nc1ccc(Nc2c3ccccc3nc3ccccc23)cc1 | – | 14.6 µM (active) |
| CC1(C(=O)Nc2ccc3c(c2)OCCO3)CCN1C(=O)Cc1cc(F)ccc1F (stereo not drawn) | 3.34% | – |
| Cc1ccc(-c2nn(-c3ccccc3)cc2C(=O)Nc2cccc(S(=O)(=O)N3CCOCC3)c2)cc1 | 9.95% | – |
| CCN(CC)CCCC(C)n1c2nc(=O)[nH]c(=O)c-2nc2cc(Cl)ccc21 (stereo not drawn) | – | 16.4 µM (active) |
| NC(N)=N/N=C/c1ccc(Cl)c([N+](=O)[O-])c1 | – | 23.1 µM (active) |

From PubChem BioAssay AID686971 (National Center for Advancing Translational Sciences (NCATS), 2013)
